# ± gives the standard deviation of the averaged measurements.
# Compound: CCC1CCC(=O)O1 [γ-hexalactone]
# Experiment: control-subtracted net OSN firing rate; higher = stronger neuronal activation
# Conditions: odorant dilution (vol/vol): 1/100
# Method: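 Single sensillum recordings from olfactory sensory neurons. The neurons sit in the maxillary palp or antennal sensilla of D. melanogaster (wild type, mutants, or at1 empty-neuron lines expressing Or42a homologs or the A181D S307P mutant) and of four Scaptomyza species. Each odorant was given as a 1 s pulse from 20 µl loaded on filter paper at 1:100 vol/vol, diluted in mineral oil (γ-hexalactone in DMSO). Spikes were counted in a 0.5 s window starting 0.2 s after onset, background was subtracted, the count was doubled, and the mean solvent-control response was subtracted.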
row,Target,control-subtracted net OSN firing rate [spikes/s]
1,"Or67dGal4, UAS-Sfla Or42a3/+ at1",34 ± 6.2
2,Canton-S ai2b,10 ± 6.9
3,Canton-S ab6b,4.22 ± 12
4,Canton-S pb1a,167 ± 28
5,Canton-S pb3a,-1.14 ± 8.2
6,Canton-S ab1a,0.25 ± 12
7,Canton-S ab8a,3.2 ± 11
8,Canton-S ab5b,1.6 ± 5.2

# — the supplement of paper PMC11482750
